Laboratory results as given in publication PMC11006913.
Positions count from the first letter of the chain named.

What was measured:
Test in all cases: PBM; 200 nM protein, PBS
Conditions in all cases: dsDNA, one strand shown
PRRX1 [1] = target: PRRX1 (Homo sapiens, UniProt P54821 80-166, F113S)
HOXB6 = HOXB6 (Homo sapiens, UniProt P17509 132-218, K202E)
HOXA2 = HOXA2 (Homo sapiens, UniProt O43364 129-215, R185T)
HOXA4 [2] = target: HOXA4 (Homo sapiens, UniProt Q00056 201-287, R217L)
MSX2 [3] = target: MSX2 (Homo sapiens, UniProt P35548 130-214, R199I)
Chain of MSX2 (Homo sapiens, UniProt P35548 130-214, R199I) (P35548 130-214 R199I): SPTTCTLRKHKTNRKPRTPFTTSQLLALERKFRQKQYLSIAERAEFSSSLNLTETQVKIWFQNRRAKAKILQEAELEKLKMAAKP

PAX4 [4] = target: T1, PAX4 (Homo sapiens, UniProt O43316 9-242, R200Q)
T1 sequence: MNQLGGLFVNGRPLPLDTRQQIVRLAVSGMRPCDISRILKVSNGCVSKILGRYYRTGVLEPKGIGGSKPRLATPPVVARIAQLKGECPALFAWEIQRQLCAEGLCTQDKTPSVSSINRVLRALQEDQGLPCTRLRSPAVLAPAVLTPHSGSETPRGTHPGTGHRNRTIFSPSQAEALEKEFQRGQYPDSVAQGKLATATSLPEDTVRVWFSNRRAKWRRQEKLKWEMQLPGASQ

PAX4 [5] = target: T2, PAX4 (Homo sapiens, UniProt O43316 9-242, F177V)
T2 sequence: T1 sequence with F169V, Q192R

MSX2 [6] = target: MSX2 (Homo sapiens, UniProt P35548 130-214)
Chain of MSX2 (Homo sapiens, UniProt P35548 130-214) (P35548 130-214): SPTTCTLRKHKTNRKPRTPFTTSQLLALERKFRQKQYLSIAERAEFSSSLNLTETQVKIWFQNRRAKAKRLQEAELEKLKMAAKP

PAX4 [7] = target: T3, PAX4 (Homo sapiens, UniProt O43316 9-242, F177Y)
T3 sequence: T1 sequence with F169Y, Q192R

MSX2 [8] = target: MSX2 (Homo sapiens, UniProt P35548 130-214, F161Y)
Chain of MSX2 (Homo sapiens, UniProt P35548 130-214, F161Y) (P35548 130-214 F161Y): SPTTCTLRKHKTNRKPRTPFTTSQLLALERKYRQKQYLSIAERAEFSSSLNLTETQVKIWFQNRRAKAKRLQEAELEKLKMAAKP

HOXA4 [9] = target: HOXA4 (Homo sapiens, UniProt Q00056 201-287, W262F)
Chain of HOXA4 (Homo sapiens, UniProt Q00056 201-287, W262F) (Q00056 201-287 W262F): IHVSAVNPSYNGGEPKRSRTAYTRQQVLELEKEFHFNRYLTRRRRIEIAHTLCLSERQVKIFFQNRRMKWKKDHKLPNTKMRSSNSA

PRRX1 [10] = target: PRRX1 (Homo sapiens, UniProt P54821 80-166)
Chain of PRRX1 (Homo sapiens, UniProt P54821 80-166) (P54821 80-166): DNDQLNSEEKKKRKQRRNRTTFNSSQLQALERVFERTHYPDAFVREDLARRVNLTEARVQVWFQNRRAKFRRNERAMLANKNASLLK

VENTX [11] = target: T4, VENTX (Homo sapiens, UniProt O95231 78-163, R121Q)
T4 sequence: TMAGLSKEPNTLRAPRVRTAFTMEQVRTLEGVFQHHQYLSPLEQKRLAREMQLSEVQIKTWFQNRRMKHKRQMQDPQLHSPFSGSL

VENTX [12] = target: T5, VENTX (Homo sapiens, UniProt O95231 78-163, Y115F)
T5 sequence: T4 sequence with Y38F, Q44R

VAX1 [13] = target: VAX1 (Homo sapiens, UniProt Q5SQQ9 86-172, T142I)
Chain of VAX1 (Homo sapiens, UniProt Q5SQQ9 86-172, T142I) (Q5SQQ9 86-172 T142I): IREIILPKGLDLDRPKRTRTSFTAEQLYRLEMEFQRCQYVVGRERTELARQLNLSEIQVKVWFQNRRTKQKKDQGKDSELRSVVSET

VAX1 [14] = target: VAX1 (Homo sapiens, UniProt Q5SQQ9 86-172, K157R)
Chain of VAX1 (Homo sapiens, UniProt Q5SQQ9 86-172, K157R) (Q5SQQ9 86-172 K157R): as the sequence (Q5SQQ9 86-172 T142I) above, with I57T, K72R counted along it

Chain of PRRX1 (Homo sapiens, UniProt P54821 80-166, F113S) (P54821 80-166 F113S): as the sequence (P54821 80-166) above, with F34S counted along it
Chain of HOXA2 (O43364 129-215 R185T): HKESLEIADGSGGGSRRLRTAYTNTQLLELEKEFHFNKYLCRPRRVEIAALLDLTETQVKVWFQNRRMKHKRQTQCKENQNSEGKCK
Chain of HOXB6 (P17509 132-218 K202E): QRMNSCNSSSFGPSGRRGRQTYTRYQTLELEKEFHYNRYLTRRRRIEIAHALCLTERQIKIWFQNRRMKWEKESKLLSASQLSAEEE
Chain of HOXA4 (Homo sapiens, UniProt Q00056 201-287, R217L) (Q00056 201-287 R217L): as the sequence (Q00056 201-287 W262F) above, with R17L, F62W counted along it

AATTAACT was tested, and the binding signal (PRRX1 [1]) was 11.2 upbm affinity estimate (log intensity, higher = more binding, comparable within an allelic series), the binding signal (HOXB6) was 9.99 upbm affinity estimate (log intensity, higher = more binding, comparable within an allelic series) and the binding signal (HOXA2) was 12.5 upbm affinity estimate (log intensity, higher = more binding, comparable within an allelic series). The binding signal (HOXA4 [2]) was 12.1 upbm affinity estimate (log intensity, higher = more binding, comparable within an allelic series), the binding signal (MSX2 [3]) was 12.4 upbm affinity estimate (log intensity, higher = more binding, comparable within an allelic series) and the binding signal (PAX4 [4]) was 12.1 upbm affinity estimate (log intensity, higher = more binding, comparable within an allelic series). The binding signal (PAX4 [5]) was 10.5 upbm affinity estimate (log intensity, higher = more binding, comparable within an allelic series), the binding signal (MSX2 [6]) was 13.5 upbm affinity estimate (log intensity, higher = more binding, comparable within an allelic series) and the binding signal (PAX4 [7]) was 10.9 upbm affinity estimate (log intensity, higher = more binding, comparable within an allelic series). For the same sequence, the binding signal (MSX2 [8]) was 13.1 upbm affinity estimate (log intensity, higher = more binding, comparable within an allelic series), the binding signal (HOXA4 [9]) was 11.5 upbm affinity estimate (log intensity, higher = more binding, comparable within an allelic series) and the binding signal (PRRX1 [10]) was 13.3 upbm affinity estimate (log intensity, higher = more binding, comparable within an allelic series).

For CAATTACA, the binding signal (PRRX1 [1]) was 10.9 upbm affinity estimate (log intensity, higher = more binding, comparable within an allelic series), the binding signal (HOXB6) was 9.87 upbm affinity estimate (log intensity, higher = more binding, comparable within an allelic series) and the binding signal (MSX2 [3]) was 12.5 upbm affinity estimate (log intensity, higher = more binding, comparable within an allelic series). The binding signal (MSX2 [6]) was 13.7 upbm affinity estimate (log intensity, higher = more binding, comparable within an allelic series), the binding signal (MSX2 [8]) was 13.3 upbm affinity estimate (log intensity, higher = more binding, comparable within an allelic series) and the binding signal (PRRX1 [10]) was 13.2 upbm affinity estimate (log intensity, higher = more binding, comparable within an allelic series).

In the case of CCCAGGCG, the binding signal (HOXA2) is reported as 7.06 upbm affinity estimate (log intensity, higher = more binding, comparable within an allelic series).

In the case of AATTAGCG, the binding signal (VENTX [11]) is reported as 11.9 upbm affinity estimate (log intensity, higher = more binding, comparable within an allelic series), the binding signal (PRRX1 [1]) is reported as 11 upbm affinity estimate (log intensity, higher = more binding, comparable within an allelic series) and the binding signal (VENTX [12]) is reported as 11.6 upbm affinity estimate (log intensity, higher = more binding, comparable within an allelic series). For the same sequence, the binding signal (HOXA2) was 12.6 upbm affinity estimate (log intensity, higher = more binding, comparable within an allelic series), the binding signal (MSX2 [3]) was 12.4 upbm affinity estimate (log intensity, higher = more binding, comparable within an allelic series) and the binding signal (PAX4 [4]) was 12.3 upbm affinity estimate (log intensity, higher = more binding, comparable within an allelic series). For the same sequence, the binding signal (PAX4 [5]) was 10.4 upbm affinity estimate (log intensity, higher = more binding, comparable within an allelic series), the binding signal (MSX2 [6]) was 13.5 upbm affinity estimate (log intensity, higher = more binding, comparable within an allelic series) and the binding signal (PAX4 [7]) was 11 upbm affinity estimate (log intensity, higher = more binding, comparable within an allelic series). The binding signal (MSX2 [8]) was 13 upbm affinity estimate (log intensity, higher = more binding, comparable within an allelic series), the binding signal (VAX1 [13]) was 12.4 upbm affinity estimate (log intensity, higher = more binding, comparable within an allelic series) and the binding signal (PRRX1 [10]) was 13.3 upbm affinity estimate (log intensity, higher = more binding, comparable within an allelic series). The binding signal (VAX1 [14]) was 12.5 upbm affinity estimate (log intensity, higher = more binding, comparable within an allelic series).

For CCAATTAG, the binding signal (VENTX [11]) was 12.3 upbm affinity estimate (log intensity, higher = more binding, comparable within an allelic series), the binding signal (PRRX1 [1]) was 11.2 upbm affinity estimate (log intensity, higher = more binding, comparable within an allelic series) and the binding signal (VENTX [12]) was 11.9 upbm affinity estimate (log intensity, higher = more binding, comparable within an allelic series). The binding signal (HOXA2) was 12.9 upbm affinity estimate (log intensity, higher = more binding, comparable within an allelic series), the binding signal (MSX2 [3]) was 13.1 upbm affinity estimate (log intensity, higher = more binding, comparable within an allelic series) and the binding signal (PAX4 [4]) was 12.2 upbm affinity estimate (log intensity, higher = more binding, comparable within an allelic series). For the same sequence, the binding signal (PAX4 [5]) was 10.4 upbm affinity estimate (log intensity, higher = more binding, comparable within an allelic series), the binding signal (MSX2 [6]) was 14 upbm affinity estimate (log intensity, higher = more binding, comparable within an allelic series) and the binding signal (PAX4 [7]) was 10.8 upbm affinity estimate (log intensity, higher = more binding, comparable within an allelic series). The binding signal (MSX2 [8]) was 13.7 upbm affinity estimate (log intensity, higher = more binding, comparable within an allelic series), the binding signal (VAX1 [13]) was 12.6 upbm affinity estimate (log intensity, higher = more binding, comparable within an allelic series) and the binding signal (PRRX1 [10]) was 13.4 upbm affinity estimate (log intensity, higher = more binding, comparable within an allelic series). The binding signal (VAX1 [14]) was 12.9 upbm affinity estimate (log intensity, higher = more binding, comparable within an allelic series).
